# The list is a sample of the results.
# aSyn UTR act: Activators working through SNCA 5'UTR binding (MLPCN). alpha-synuclein 5'UTR reporter, activators screen. activity score, % (tested at 7.5 µM), hits read low. 300,000 compounds, 7.1% hits. AID 1814; in the data active = activity score below about -60%
# Starred values were filed as active, the others as inactive.
SMILES,aSyn UTR act
O=C(NCCOc1ccccc1)c1ccccc1Cl,-75*
C=CCNC(=O)c1sc(-c2ccccc2)nc1C,-67*
c1ccc(OCc2nc(-c3ccncc3)no2)cc1,-82*
CCC(C)c1ccc(NC(=O)C2CC2)cc1 (stereo unspecified),-73*
Cc1cccc(C(=O)NNC(=O)c2ccccc2O)c1,-76*
CCCc1nc2oc3ccccc3c(=O)c2c(=O)n1-c1ccc(C)cc1,-84*
COc1ccc(-c2noc(CCCC(=O)O)n2)cc1,89
Cc1ccc(-c2nnc(SCC(=O)N3CCCC3)o2)cc1,-104*
COc1ccc(-c2nc(-c3ccc(Br)o3)no2)cc1OC,-211*
CCOC(=O)C(=Cc1ccc(-c2ccsc2C(=O)OC)o1)C(=O)OCC,-88*
CCCCN(C)S(=O)(=O)c1ccc(C(=O)Nc2nnc(-c3cccs3)o2)cc1,81
CCOC(=O)CSc1nc2cc(OC)ccc2cc1C#N,-109*
COc1ccc(-c2nnc(SCC(=O)N3CCCC3)o2)c(OC)c1,-83*
CN(C)S(=O)(=O)Oc1cccc(C(=O)Nc2ccc(Cl)c(Cl)c2)c1,-185*
O=C(O)c1ccc(N=Nc2c(O)[nH]c3ccc(Br)cc23)cc1,-188*
COC(=O)c1ccc(COc2ccccc2/C=C(\C#N)C(=O)Nc2ccc(C)cc2)cc1,-154*
Oc1cccc(/C=N/Nc2cccc3cccnc23)c1,-142*
COc1ccc(NC(=O)c2scc(S(=O)(=O)C(C)C)c2N)cc1,-193*
O=C(CSc1ccc(F)cc1)Nc1ccc(Br)cc1,-149*
Cc1ccc(-c2cc(C(=O)Nc3cc(C)ccc3C)[nH]n2)c(O)c1,-86*
Cc1cc(Cl)ccc1Nc1ncccc1C(N)=O,-154*
Cn1ccnc1SCC(=O)Nc1nc2ccccc2s1,-125*
Cn1cnnc1SCC(=O)Nc1ccc2nc(SCc3ccccc3F)sc2c1,-163*
CC1(C)Cc2c(sc(NC(=O)c3ccccc3)c2C(=O)O)CO1,-74*
CC(C)c1ccc(N(CC(=O)NCCSC(C)(C)C)S(C)(=O)=O)cc1,-83*
SMILES,aSyn UTR act
CCOC(=O)c1cnc2c(ccc3ccccc32)c1NCCO,-96*
CCCOc1ccc(C(=O)NC(=S)Nc2nc3ccccc3s2)cc1,-247*
Nc1[nH]ncc1N=Nc1ccc(Cl)cc1,-89*
O=C(CSc1nc2ccccc2[nH]1)c1ccc2c(c1)OCO2,-140*
Cc1sc(NC(=O)c2ccc(Br)s2)c(C(N)=O)c1C,-225*
COc1cccc(NC(=O)Nc2ccc3nsnc3c2)c1,-183*
CC(C)(C)n1cnc2cc(NCc3ccc(Br)cc3)ccc21,-92*
COc1cc(NC(=O)c2c(F)cccc2F)nc(OC)n1,-117*
OC1(c2ccc(Cl)cc2)CCN(Cc2cn[nH]c2-c2ccc(F)cc2)CC1,61
Clc1cccc(/C=N/Nc2nnc(Cl)c3ccccc23)c1,-197*
Cc1cccc(Nc2nc(-c3ccc(O)cc3O)cs2)n1,-126*
OC[C@H]1O[C@@H](n2cnc3c(Nc4ccccc4)ncnc32)[C@H](O)[C@@H]1O,-79*
Cc1ccc(NC(=O)CCCc2ccccc2)c([N+](=O)[O-])c1,-76*
N#Cc1c(NC(=O)c2cccnc2)sc2c1CCC2,-150*
Cc1cc(C)c2nc(NCCCNC(=S)NCCCN(C)C)c(C#N)cc2c1,96
O=C(Nc1ccccc1)C1=C[C@@H](c2ccc(C(F)(F)F)cc2)C[C@@H](OCCCCO)O1,-95*
Brc1ccc(-c2noc(CCc3ccccc3)n2)o1,-119*
Cc1csc(NC(=O)Cc2ccc(F)cc2)n1,-65*
Cc1ccc(/C=C2/SC(=S)N(CCCC(=O)Nc3ccc(O)cc3)C2=O)cc1,86
COc1cc2c(cc1NC(=O)C(C)Sc1ccc(C)cc1)oc1ccccc12 (stereo unspecified),-109*
Cc1c(C(=O)Nc2nnc(C(F)(F)F)s2)oc2ccccc12,-236*
COc1ccc(/C=C2\CN(Cc3ccccc3)C/C(=C\c3ccc(OC)cc3OC)C2=O)c(OC)c1,-68*
Cc1ccc(Nc2cc(C)nc(-c3ccccc3)n2)cc1,-124*
Nn1c(SCc2ccccc2F)nnc1-c1ccccn1,-125*
CCN1/C(=C2\OC(=S)N(C)C2=O)Sc2ccccc21,-129*
SMILES,aSyn UTR act
CC1CCCC(C)N1C(=O)C1CC(c2ccc(F)cc2)=NO1 (stereo unspecified),-84*
O=c1c2ccccc2nnn1COc1ccc(F)cc1Cl,-118*
Cc1ccccc1Nc1cc(C)c2c(O)cccc2n1,-105*
Cc1ccc(-n2c(=S)[nH]c3c(oc4ccccc43)c2=O)cc1,-100*
Cc1ccc(NC(=S)N=Nc2c(O)n(C)c3ccc(S(=O)(=O)N4CCOCC4)cc23)cc1,75
CCOC(=O)C(=CN=C(N)Nc1nc2ccccc2o1)C(=O)OCC,-119*
OCCN1CCN(CC/C=C2/c3ccccc3CSc3ccccc32)CC1,103
COc1ccc(-c2nc(-c3ccc(Br)cc3)no2)c(OC)c1,-105*
Clc1ccc(COn2ccnc2)cc1Cl,-104*
Cc1cc(NC(=O)C(C)C)ncc1NC(=O)c1ccccn1,-88*
COCCCNC(=S)N/N=C/c1ccc(N(C)C)cc1Cl,-107*
Cc1cccc(-n2ncc3c(N(C)C4CCCCC4)ncnc32)c1,66
CC(C)(C)c1ccc(-c2cc(C(=O)NNC(=O)Nc3ccccc3)c3ccccc3n2)cc1,-124*
Cc1ccccc1OCC(=O)OCC(=O)c1ccc(OCc2ccccc2)cc1,-112*
Cn1c(=NC(=O)c2ccco2)sc2ccccc21,-126*
CCN(Cc1cnn(C)c1)C(=O)c1cc(COc2ccc3c(c2)CCCC3)on1,-73*
CCc1ccc(C2C(=O)c3ccccc3C2=O)cc1,-74*
N#C/C(=C\c1ccco1)Sc1nc2ccccc2s1,-84*
CC(=O)NC(CSC(CC(=O)c1ccco1)c1ccc(C)cc1)C(=O)O (stereo unspecified),-90*
CN1CCN(C2=C(Cl)C(=O)N(CCc3ccccc3)C2=O)CC1,-112*
O=C(Nc1ccc2nc[nH]c2c1)c1ccco1,-74*
CN1CCN(c2ccc(NC(=S)NC(=O)c3cccc4c(Cl)cccc34)cc2)CC1,-128*
O=C(Nc1ccc(-c2nc3ccccc3o2)cc1)c1cccnc1,-133*
COc1ccccc1NC(=S)Nc1ccc2cn[nH]c2c1,-101*
COc1ccccc1-c1nc(-c2ccc(Br)cc2)no1,-305*
SMILES,aSyn UTR act
O=C(COC(=O)c1ccccc1Nc1ccc(SC(F)F)cc1)NC1CC1,-100*
Cc1c(-c2ccccc2)nnn1-c1ccc(F)cc1F,-93*
O=C(Nc1ccc(F)cc1)c1sc(Cl)nc1-c1ccccc1,-73*
CCCNC(=O)c1cc(-c2ccc(Br)cc2)on1,-85*
CCCN(CCC)CCCNC(=S)Nc1ccc2nc(N3CCCC3)cc(C)c2c1,-72*
COc1ccc(Nc2nc3ccc(OC)cc3s2)cc1,-120*
CCNC(=S)NNC(=O)c1cc(-c2cccc(C)c2)nc2ccccc12,-116*
CCOc1ccccc1/C=N/Nc1ccccc1[N+](=O)[O-],-304*
CCOC(CNC(=O)c1ccc2nc(N3CCC(C)CC3)sc2c1)OCC,-180*
